{
  "source": "PubChem BioAssay (EPA / NIEHS)",
  "note": "Calls of active or inactive are those of the source. The calls were made as follows: active = hit-call score of the fitted dose curve at least 0.9, where 1 is the maximum; inactive = score below 0.9.",
  "data": [
    {"read-out": "Insulin Like Growth Factor 1 (IGF1), IGF1 (gene 3479)", "assay": "LTEA_HepaRG_IGF1: Life Technologies and Expression Analysis (LTEA) Assay for Insulin Like Growth Factor 1 (IGF1) using HepaRG (AID 2283506)", "settings": "mRNA level, 48 h; actives raise or lower the signal", "description": "LTEA_HepaRG is a cell based, multiplexed-readout assay that uses HepaRG, a human liver cell line, with measurements taken at 48 hours after chemical dosing on a 96-well plate.LTEA_HepaRG_IGF1 is one of 102 assay component(s) measured in the LTEA HepaRG cell culture assay. It is a marker of Cell proliferation, survival, death.Data from the assay component LTEA_HepaRG_IGF1 was analyzed into 1 endpoint. This assay endpoint, LTEA_HepaRG_IGF1, was analyzed with bidirectional fitting relative to DMSO as the negative control and baseline of activity. Using a type of inducible reporter, measures of mRNA induction for gain or loss-of-signal activity can be used to understand regulation of transcription factor activity. To generalize the intended target to other relatable targets, this assay endpoint is annotated to the growth factor intended target family, where the subfamily is insulin-like.\nA total of 1060 chemcials from the ToxCast library were tested in eight-point concentration-response experiments. Cell culture and cytotoxicity assays were conducted at Thermo Fisher Scientific's Custom Services facility (Madison, WI). A single lot of human HepaRG cells (Thermo Fisher Scientific, Frederick, MD) was used for the cell culture experiments. 96-well format collagen type I coated plates of human HepaRG cells were prepared using established methods. Briefly, cryopreserved HepaRG cells were thawed, plated at a density of approximately 100,000 cells/well in HepaRG Thaw, Plate, and General Purpose media (HPRG770, Thermo Fisher Scientific), and incubated for 48 hours. 0.5% DMSO was selected as vehicle control to balance the requisite need of DMSO in HepaRG cultures to maintain differentiation (for example, baseline metabolism, proportions of hepatocytes vs. cholangiocytes), while enabling further hepatic receptor pathway activation (for example, PXR and CAR) in response to chemical exposure. 48 hours after plating, the culture medium was replaced with HepaRG Serum-Free Incudtion Media. Cells were exposed to each test chemical in duplicate and maintained in CO2 incubators for another 48 hours. Chemical plates were thawed to room temperature and 200x concentrations of treatment groups were prepared. 8-point conentration-reponse curves were made with the highest exposure at 100 uM, followed by half-log dilutions, all in 0.5% DMSO. Each test plate contained variouse controls, induction positive controls (1mM phenobarbital), cytotoxicity positive controls ([…] aflatoxin B1), vehicle controls (0.5% DMSO), and total lysis controls (0.5% DMSO). Cell morphology images were taken using an Essen IncuCyte FLR automated microscope, with six 96-well plates imaged in about 24 minutes. Images were captured and exported and JPEG files. Spent culture media was transfered to black-well plates for the LDH assay, and remaining media was sorted at -80 C for later use. Cells were treated with RLT buffer and frozen until shipped for gene expression analysis. Total RNA was isolated from the cell suspension in 75 uL of Buffer RLT (Qiagen, Germantown, MD 20874) by Quintiles/Expression Analysis (Durham, NC) using a custom isolation procedure. Total RNA from each plate well was transferred to a preamplification plate. Fluidigm's 96.96 Dynamic ArrayTM (Fluidigm, Amsterdam, the Netherlands) technology was used for gene expression analyses by quantitative reverse transcription polymerase chain reaction (qRT-PCR, performed by Quintiles/Expression Analysis, Durham, NC)89. Standard TaqManTM Assays (Applied Biosystems/ThermoFisher Scientific, Foster City, CA) were used to assess the expression of 93 genes selected based on their selectivity and sensitivity to important hepatic receptors known to be modulated by environmental chemicals; importance in human hepatocyte functionality; and hepatotoxicity. […]", "values": [
      {"smiles": "CCOc1ccc2[nH]cc(C(=O)NCc3ccccc3)c(=O)c2n1", "AC50": "15.8 µM (active)"},
      {"smiles": "NC(=O)NN=Cc1ccc([N+](=O)[O-])o1", "AC50": "9.92 µM (active)"},
      {"smiles": "OC[C@H]1O[C@@](CO)(O[C@H]2O[C@H](CO)[C@@H](O)[C@H](O)[C@H]2O)[C@@H](O)[C@@H]1O", "outcome": "inactive"},
      {"smiles": "c1ccc(C(O[C@@H]2CCCN(CCc3ccc4c(c3)OCO4)C2)c2ccccc2)cc1", "AC50": "58 µM (active)"},
      {"smiles": "NC(=O)N(O)[C@@H]1COc2cc(OCc3ccccc3)ccc21", "outcome": "inactive"},
      {"smiles": "COCc1nnc(-c2ccc[n+]([O-])c2)n1-c1c(Cl)c(Cl)cc2[nH]c(=O)c(=O)[nH]c12", "outcome": "inactive"},
      {"smiles": "O=C(O)c1ccc2c(c1)nc(C(=O)NC1CCN(C3CC3)CC1)n2Cc1cc(-c2ccc(Cl)s2)on1", "outcome": "inactive"},
      {"smiles": "Cc1ncc([C@@H](CCCCCCc2ccc3c(n2)NCCC3)CC(=O)O)cn1", "outcome": "inactive"},
      {"smiles": "CCCc1ccccc1", "outcome": "inactive"},
      {"smiles": "CC(C)c1nnc2ccc(-c3ocnc3-c3cc(F)ccc3F)cn12", "AC50": "66.1 µM (active)"},
      {"smiles": "O=S(=O)(O)c1ccc(N=Nc2c(O)ccc3cc(S(=O)(=O)O)ccc23)cc1", "outcome": "inactive"},
      {"smiles": "CCCCCCCCCCCCCCO", "outcome": "inactive"},
      {"smiles": "O=S1(=O)CCCO1", "outcome": "inactive"},
      {"smiles": "c1ccc2cc3ccccc3cc2c1", "outcome": "inactive"},
      {"smiles": "Cn1c(=O)c2[nH]cnc2n(C)c1=O", "outcome": "inactive"},
      {"smiles": "CCCCCCCCN(C)C", "outcome": "inactive"},
      {"smiles": "OC(Cn1cncn1)(Cn1cncn1)c1ccc(F)cc1F", "outcome": "inactive"},
      {"smiles": "CC[C@H](C)C(=O)O[C@H]1C[C@H](O)C=C2C=C[C@H](C)[C@H](CC[C@@H](O)C[C@@H](O)CC(=O)O)[C@H]21", "outcome": "inactive"},
      {"smiles": "CNC(C)=O", "outcome": "inactive"},
      {"smiles": "CCc1cccc(CC)c1N", "outcome": "inactive"},
      {"smiles": "CCn1nc(C)c2c1C(=O)NCC(c1ccc(O)cc1)=N2", "outcome": "inactive"},
      {"smiles": "CCCCCOC(C)=O", "outcome": "inactive"},
      {"smiles": "CCCCCCCC/C=C\\CCCCCCCC(=O)OC[C@@H](O)[C@H]1OC[C@H](O)[C@H]1O", "outcome": "inactive"},
      {"smiles": "CCCCCCOC(=O)CC(CC(=O)OCCCCCC)(OC(=O)CCC)C(=O)OCCCCCC", "outcome": "inactive"},
      {"smiles": "C=CCc1cc(S(=O)(=O)c2ccc(O)c(CC=C)c2)ccc1O", "AC50": "83.5 µM (active)"},
      {"smiles": "OCC(CO)(CO)CO", "outcome": "inactive"},
      {"smiles": "c1ccc2c(c1)-c1cccc3c1c-2cc1ccccc13", "AC50": "16 µM (active)"},
      {"smiles": "Cc1ccc(S(=O)(=O)NC(=O)NN2CCCCCC2)cc1", "outcome": "inactive"},
      {"smiles": "CCCCOC(=O)c1ccccc1", "outcome": "inactive"},
      {"smiles": "COc1cc(C(C)C)c2c(c1)S(=O)(=O)N(COc1cc(=O)n3cccc(OCCN4CCCCC4)c3n1)C2=O", "outcome": "inactive"},
      {"smiles": "CC(C)CC(C)O", "note": "(stereo not given)", "outcome": "inactive"},
      {"smiles": "C=CN1CCCC1=O", "outcome": "inactive"},
      {"smiles": "NC(=O)N1c2ccccc2C=Cc2ccccc21", "outcome": "inactive"},
      {"smiles": "CCCCCCCCCCCCCCCCOS(=O)(=O)O", "AC50": "44.2 µM (active)"},
      {"smiles": "OC(CCl)CCl", "outcome": "inactive"},
      {"smiles": "OCCOCCOCCO", "outcome": "inactive"},
      {"smiles": "COS(C)(=O)=O", "outcome": "inactive"},
      {"smiles": "CCCCC(CC)C(=O)OCCOCCOCCOC(=O)C(CC)CCCC", "note": "(stereo not given)", "outcome": "inactive"},
      {"smiles": "O=c1[nH]cnc2c1ncn2[C@H]1CC[C@@H](CO)O1", "outcome": "inactive"},
      {"smiles": "O=C(NO)C1(NS(=O)(=O)c2ccc(Oc3ccc(F)cc3)cc2)CCOCC1", "AC50": "50 µM (active)"}
    ]}
  ]
}
